Twelve compounds from PubChem BioAssay (NCATS) can be followed below.

SMILES strings stand for the structures. Several values for one entry are separate records, joined by “and”; a condition that tells them apart may be missing. Equal values may be shown once. Results filed as inconclusive are left out. Activity calls are given as the source filed them. Unless noted, calls come from the whole dose curve; as a rule, active = well fitted curve in the direction sought with a large enough effect; inconclusive = small, poorly fitted or top-dose-only effect, or another doubt; inactive = no such curve, though single readings can be large; an effect the other way counts as inactive or inconclusive.

Test [1] is described as follows: qHTS to identify inhibitors of the type 1 interferon - major histocompatibility complex class I in skeletal muscle: primary screen against the NCATS Mechanism Interrogation Plate v5.0 (MIPE) Libary (AID 1347411). Note: nearly all actives have a fitted effect of over 65% in size. Put shortly: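 Immortalized human C25cl48 myoblasts with HiBit knocked into endogenous HLA-B*08:01 were stimulated with 4.0 ng/ml IFN-beta and exposed to compounds (11-point 1:3 titration, top 46 uM final) for 24 hrs at 37 C; HiBiT lytic luminescence measured.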
For orientation: Quantitative high-throughput screening tests each substance at several concentrations.

In test [2] the target is Protein phosphatase 1D (Homo sapiens) (UniProt O15297). As to the kind of experiment: Rhodamine-PBP qHTS Assay for Modulators of WT P53-Induced Phosphatase 1 (WIP1) (AID 1347425). The procedure, abridged: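 Steps: enzyme with Rh-PBP sensor and compounds, room-temperature incubation of 1 hr, baseline read, addition of VEPPL-pS-QETFS (10 uM final), kinetic fluorescence reads at 525/598 nm. Activity equals final minus baseline signal.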

Test [3] can be described thus: Primary qHTS for inhibitors of La Crosse Virus (LACV) - induced cell death in SH-SY5Y cells (AID 1508616).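 Note: top concentration of the series differs between compounds; higher means more rescue of cells from virus-induced death.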 The procedure, abridged:
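Luminescent ATP readout (ATPLite 1step, 5 min room temperature) measured rescue from LACV-induced death after 6 days of infection at 0.01 MOI; normalized to infected DMSO wells and uninfected DMSO wells.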

A short description of test [4]: Primary qHTS for small molecule stabilizers of the endoplasmic reticulum resident proteome: Secreted ER Calcium Modulated Protein (SERCaMP) assay (AID 1508630). The procedure, abridged:
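GLuc-SERCaMP-expressing SH-SY5Y cells, pretreated 16 h with compound, are challenged with thapsigargin to empty ER calcium stores; after 4 h, coelenterazine is added directly to the medium and luminescence is imaged.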

Test [5] can be described thus: A High-Content qHTS Against Drug Library for the Identification of Small Molecules that Inhibit DYT1 Early Onset Primary Dystonia-Associated Cell Pathology (AID 1645839; calls by dose curve; note: series mostly up to about 46 µM). Put shortly:
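Flp-In T-REx 293 cells with tetracycline-inducible EGFP-delE hTOR1A (WT EGFP-hTOR1A as reference), 800 cells/well; compound added with tetracycline, 48 h at 37 C. Fixed, permeabilized cells imaged; %pathology (punctate TorsinA) primary, cell count counterscreen.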

The target in test [6] is Cytochrome P450 2D6 (Homo sapiens) (UniProt P10635). Description: Cytochrome P450 family 2 subfamily D member 6 (CYP2D6) small molecule antagonists: luciferase biochemical (cell-free) qHTS assay (AID 1645840; active = well fitted curve in the direction sought with a large enough effect in the repeat runs; an effect the other way counts as inactive or inconclusive; note: nearly all actives have a fitted effect of over 55% in size; note: potency is the fitted concentration of half-maximal effect). Put shortly:
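P450-Glo luminescent screen: recombinant CYP2D6 enzyme–proluciferin substrate mix preincubated with compound 10 min at room temperature, then NADPH regeneration added for 1 h at room temperature. Detection reagent added for 20 min; luciferin light read as relative luminescence units.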

For test [7], the target named is Cytochrome P450 2C9 (Homo sapiens) (UniProt P11712). As to the kind of experiment: Cytochrome P450 family 2 subfamily C member 9 (CYP2C9) small molecule antagonists: luciferase biochemical (cell-free) qHTS assay (AID 1645842; active = well fitted curve in the direction sought with a large enough effect in the repeat runs; an effect the other way counts as inactive or inconclusive; note: nearly all actives have a fitted effect of over 55% in size; note: potency is the fitted concentration of half-maximal effect). Put shortly: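 Luminescence, after 20 min with luciferin detection reagent, reflected CYP2C9 turnover during a 1 h NADPH-driven reaction at 37C. Enzyme-substrate mix contained 0.4% bovine serum albumin and was preincubated with compound 10 min at room temperature.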

Test [8] can be described thus: Primary qHTS for inhibitors of nuclear receptor binding SET domain protein 2 (NSD2) in an isogenic RCH-ACV NSD2 p.E1099K mutant (9B) (AID 1645876). Note: nearly all actives have a fitted effect of over 70% in size. Note: potency is the fitted concentration of half-maximal effect.
Test [9] has as its target Calcium and integrin-binding protein 1 (Homo sapiens) (UniProt Q99828). As to the kind of experiment: Primary qHTS for Identification of Calcium Integrin Binding Protein 1 (CIB1) Competitor (AID 1508620). Note: top concentration of the series differs between compounds. Put shortly: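 Fluorescence polarization competition: GST-tagged CIB1 (1 uM final) preincubated with compound 15 min at room temperature, then FITC-labelled alphaIIb peptide (100 nM final) added. After 15 min at room temperature, polarization read at Ex 480/Em 540.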

The nature of test [10]: Validation qHTS assay for inhibitors of Activation Induced Cytidine Deaminase (AID): UDG Counterscreen signal (AID 1347427). Note: potency is the fitted concentration of half-maximal effect. The procedure, abridged:
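Counterscreen read of UDG activity (2 U/mL, 4/3x) in the FRET deamination format with AID (1 uM, 4/3x), DJC20/DJC23 substrates (250 nM, 4x), 4 h at room temperature. NaOH stop, fluorescence at 560 ex/665 em.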

Test [11] deals with Single-stranded DNA cytosine deaminase (Homo sapiens) (UniProt Q9GZX7). Description: Validation qHTS assay for inhibitors of Activation Induced Cytidine Deaminase (AID): AID signal (AID 1347429). Put shortly:
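AID and UDG were combined and compounds added at final up to 114 uM, then DJC20/DJC23 FRET substrate was added for 4 hr at room temperature. NaOH was then added for 30 min before fluorescence was read at 540/590 nm.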

In test [12] the target is Protein phosphatase 1D (Homo sapiens) (UniProt O15297). Description: RapidFire Mass Spectrometry qHTS Assay for Modulators of WT P53-Induced Phosphatase 1 (WIP1) (AID 1347424).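 Note: amount of dephosphorylated VEPPL-S-QETFS peptide product formed by WIP1; series mostly up to about 63 µM.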 The procedure, abridged: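 10 nM WIP1 preincubated with compounds 1 hr at room temperature in pH 7.5 Tris buffer with 30 mM MgCl2, 1 mM TCEP; 2 uM VEPPL-pS-QETFS phosphopeptide for 5 min, formic acid quench; dephosphorylated product quantified by RapidFire MS against labelled standard.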

Test [13] deals with Calcium and integrin-binding protein 1 (Homo sapiens) (UniProt Q99828). As to the kind of experiment: Validation qHTS for Identification of Calcium Integrin Binding protein 1 (CIB1) Competitor (AID 1508618). Put shortly:
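In this qHTS validation, the LOPAC set (up to 114 uM) was tested for blocking CIB1 binding to a fluorescein-tagged alphaIIb peptide, with FP detection at 480/540 nm.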

Test [14] has as its target Papain (Carica papaya) (UniProt P00784). Description: Primary qHTS assay for inhibitors of the protease papain (AID 1645873).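 Note: papain turnover of Z-FR-AMC read as the AMC fluorescence gain over 10 min; series mostly up to about 50 µM.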

Calcium and integrin-binding protein 1 (Homo sapiens), sequence (Q99828 whole entry, looked up): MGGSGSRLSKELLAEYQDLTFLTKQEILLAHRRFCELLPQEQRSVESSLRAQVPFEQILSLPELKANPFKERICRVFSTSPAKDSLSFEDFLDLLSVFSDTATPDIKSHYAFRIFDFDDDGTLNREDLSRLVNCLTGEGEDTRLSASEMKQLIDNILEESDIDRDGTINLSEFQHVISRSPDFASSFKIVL
Cytochrome P450 2C9 (Homo sapiens), sequence (P11712 whole entry, looked up): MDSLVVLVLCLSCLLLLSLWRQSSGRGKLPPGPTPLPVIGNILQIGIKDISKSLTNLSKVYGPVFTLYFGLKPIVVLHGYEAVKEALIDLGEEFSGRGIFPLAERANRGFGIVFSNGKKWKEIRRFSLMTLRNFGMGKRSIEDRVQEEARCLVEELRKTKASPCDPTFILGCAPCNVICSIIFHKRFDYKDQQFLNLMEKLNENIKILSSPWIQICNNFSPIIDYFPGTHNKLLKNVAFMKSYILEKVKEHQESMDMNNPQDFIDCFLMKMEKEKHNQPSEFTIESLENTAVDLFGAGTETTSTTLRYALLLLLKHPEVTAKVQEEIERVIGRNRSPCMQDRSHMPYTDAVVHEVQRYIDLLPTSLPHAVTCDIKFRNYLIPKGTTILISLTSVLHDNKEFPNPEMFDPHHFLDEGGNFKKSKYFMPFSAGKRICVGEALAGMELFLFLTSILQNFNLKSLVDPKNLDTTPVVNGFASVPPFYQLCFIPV
Protein phosphatase 1D (Homo sapiens), sequence (O15297 whole entry, looked up): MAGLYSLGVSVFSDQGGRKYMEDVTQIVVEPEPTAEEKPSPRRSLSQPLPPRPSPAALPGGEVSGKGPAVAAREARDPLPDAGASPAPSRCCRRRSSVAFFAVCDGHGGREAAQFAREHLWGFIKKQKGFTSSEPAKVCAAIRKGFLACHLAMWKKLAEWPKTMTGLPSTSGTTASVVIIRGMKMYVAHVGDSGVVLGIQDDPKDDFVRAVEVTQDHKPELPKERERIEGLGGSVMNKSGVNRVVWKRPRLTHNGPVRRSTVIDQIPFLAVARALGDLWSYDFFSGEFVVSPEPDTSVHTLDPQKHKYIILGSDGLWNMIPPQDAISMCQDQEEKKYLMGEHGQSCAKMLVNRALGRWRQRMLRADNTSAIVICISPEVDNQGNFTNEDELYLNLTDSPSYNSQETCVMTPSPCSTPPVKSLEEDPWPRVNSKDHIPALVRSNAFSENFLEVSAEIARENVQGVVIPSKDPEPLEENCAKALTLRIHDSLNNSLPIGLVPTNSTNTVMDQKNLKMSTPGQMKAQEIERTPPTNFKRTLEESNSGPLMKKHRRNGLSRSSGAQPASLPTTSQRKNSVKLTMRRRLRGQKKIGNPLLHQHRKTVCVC
Cytochrome P450 2D6 (Homo sapiens), sequence (P10635 whole entry, looked up): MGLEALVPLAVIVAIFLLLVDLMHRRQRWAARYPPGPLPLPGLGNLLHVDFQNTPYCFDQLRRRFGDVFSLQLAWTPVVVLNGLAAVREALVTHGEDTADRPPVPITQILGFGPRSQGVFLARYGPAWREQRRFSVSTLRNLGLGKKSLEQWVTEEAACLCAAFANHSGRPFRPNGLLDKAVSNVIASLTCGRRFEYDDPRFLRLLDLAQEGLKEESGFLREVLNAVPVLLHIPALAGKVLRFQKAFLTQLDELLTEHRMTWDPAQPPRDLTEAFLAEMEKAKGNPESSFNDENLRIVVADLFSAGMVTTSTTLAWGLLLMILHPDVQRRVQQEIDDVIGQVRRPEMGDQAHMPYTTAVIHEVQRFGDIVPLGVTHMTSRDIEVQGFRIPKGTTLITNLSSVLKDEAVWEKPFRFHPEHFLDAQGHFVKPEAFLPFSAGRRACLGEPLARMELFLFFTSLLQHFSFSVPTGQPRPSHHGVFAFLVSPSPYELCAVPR
Single-stranded DNA cytosine deaminase (Homo sapiens), sequence (Q9GZX7 whole entry, looked up): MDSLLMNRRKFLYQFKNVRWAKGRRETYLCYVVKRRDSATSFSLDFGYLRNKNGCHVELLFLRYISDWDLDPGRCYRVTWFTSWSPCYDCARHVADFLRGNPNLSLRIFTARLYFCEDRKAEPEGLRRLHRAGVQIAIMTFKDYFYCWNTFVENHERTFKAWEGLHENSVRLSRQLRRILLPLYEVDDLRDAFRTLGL
Papain (Carica papaya), sequence (P00784 whole entry, looked up): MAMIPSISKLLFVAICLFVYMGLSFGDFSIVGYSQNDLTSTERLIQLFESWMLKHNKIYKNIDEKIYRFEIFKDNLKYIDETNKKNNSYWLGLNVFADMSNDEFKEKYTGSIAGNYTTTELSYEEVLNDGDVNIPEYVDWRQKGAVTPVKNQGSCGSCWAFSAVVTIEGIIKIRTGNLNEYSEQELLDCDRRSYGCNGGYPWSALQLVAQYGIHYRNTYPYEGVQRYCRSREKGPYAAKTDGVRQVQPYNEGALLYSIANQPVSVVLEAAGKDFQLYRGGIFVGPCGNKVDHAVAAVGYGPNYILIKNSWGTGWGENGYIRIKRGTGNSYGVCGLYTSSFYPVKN

Turning to `CN(C)C(=O)COC(=O)Cc1ccc(OC(=O)c2ccc(N=C(N)N)cc2)cc1`, the Potency entry in [1], in [3], in [4], in [5], in [6] and in test [7] was “inactive” each time. Moreover, the Potency entry in [8] is “inactive”. Moreover, in test [2], the compound was classed as inactive.

On to `Cc1nc(-c2ccc(OCC(C)C)c(C#N)c2)sc1C(=O)O`, for which the Potency result in [1], in [3], in [9], in [4], in test [6] and in [8] was “inactive” each time. In addition, the call in test [2] was inactive.

With `O=c1c(O)c(-c2ccc(O)cc2O)oc2cc(O)cc(O)c12`, the Potency result in [1], in test [10], in [3], in [9], in test [4] and in [6] was “inactive” throughout. Further, the call in [11] was inactive.

For the compound `NS(=O)(=O)c1cc(C(=O)O)c(NCc2ccco2)cc1Cl`, the Potency result in test [12], in test [3], in test [9], in test [4], in test [5] and in [8] was “inactive” in each case. Further, the outcome in test [2] was inactive.

On to `Cc1nc(Nc2ncc(C(=O)Nc3c(C)cccc3Cl)s2)cc(N2CCN(CCO)CC2)n1`, for which the Potency entry in test [12], in [3], in test [9], in test [4], in test [6] and in test [7] was “inactive” each time. For the same compound, the call in test [2] was inactive. Also, the Potency in test [8] is 0.7 nM (active) and 12.9 nM (active) and 20.9 nM (active).

Take `COc1cc2nc(N3CCN(C(=O)C4CCCO4)CC3)nc(N)c2cc1OC` (stereo unspecified): the Potency result in test [12], in [10], in test [3], in [4], in [5] and in [7] was “inactive” each time. Moreover, the compound was classed as inactive in [2] and in test [11]. Further, the Potency in [8] was 11.9 µM (active).

For `Cc1nccn1CC1CCc2c(c3ccccc3n2C)C1=O` (stereo unspecified), the Potency entry in test [12], in [3], in test [9], in test [4], in [5] and in [7] was “inactive” in each case. In addition, the Potency entry in test [8] is “inactive”. Moreover, the call in test [2] was inactive. The Potency in [6] is 11 µM (active) and 13.5 µM (active).

Turning to `CC1=C(C(=O)O)N2C(=O)[C@@H](NC(=O)[C@H](N)C3=CCC=CC3)[C@H]2SC1`, the Potency result in [12], in test [3], in test [9], in [4], in test [5] and in [6] was “inactive” each time. For the same compound, the Potency result in test [7] and in test [8] was “inactive” throughout. Further, in test [2], the result was inactive.

Consider `O=c1oc2cc(O)ccc2s1`, for which the Potency entry in test [1], in test [9], in test [4], in test [6] and in test [7] was “inactive” throughout. For the same compound, the Potency in [8] is 20.9 µM (active).

As to `CN(C)C(=O)[C@H](O)[C@H](Cc1ccccc1)NC(=O)c1cc2cc(Cl)ccc2[nH]1`, the Potency result in test [1], in [9], in [4] and in test [14] was “inactive” in each case. For the same compound, the result in test [13] was inactive.

Consider `NNc1nncc2ccccc12`, for which the Potency entry in test [12], in test [3], in test [9], in [4], in test [5] and in test [6] was “inactive” throughout. The Potency entry in test [7], in test [14] and in [8] was “inactive” throughout. Besides, the compound was called inactive in test [2] and in test [13]. In addition, the Potency in test [10] was 39.8 µM (active).

In the case of `CN1C(C(=O)Nc2ccccn2)=C(O)c2sccc2S1(=O)=O`, the Potency entry in [12], in test [3], in test [9], in test [4], in test [5] and in test [6] was “inactive” each time. Further, the Potency result in test [8] is “inactive”. Further, the compound was called inactive in test [2]. In addition, the Potency in [7] was 12.3 µM (active).
